ELG1 repair inh – inhibitors of ELG1-dependent DNA repair in HEK293T cells | HEK293T ELG1-luciferase reporter, luminescence, 16 h; DNA damage induced by 5-fluorouridine | Potency, µM (series often up to 46.1 µM), for inactives: at the highest dose activity change, negative = inhibition, usual class: inhibitors | 2.3% of 330,000 active; further: potency means the concentration at half of the fitted maximal effect; nearly all actives have a fitted effect of over 55% in size
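Step one: seed 2,000 cells per well. Step two: pin-transfer compound or DMSO alongside 5-fluorouridine. Step three: incubate 16 hr, 37 °C, 5% CO2. Step four: add ONE-Glo, wait 30 min, read luminescence.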
RORg inh – inhibitors of mouse ROR gamma transcriptional activity | Drosophila S2 Gal4-RORgamma UAS-luciferase reporter, 20 h | AID 2551 | 5.4% of 310,000 active | P51450 | Potency, µM (highest dose often 53.6 µM), without a hit: top-dose activity change, negative = inhibition, hits mostly inhibitors; further: potency means the concentration at half of the fitted maximal effect; nearly all actives have a fitted effect of over 60% in size
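Luminescence from a UAS-regulated Photinus luciferase reporter in stably transfected Drosophila Schneider cells is measured; decreased signal marks ROR gamma inhibition. Fusion expression is induced by 700 uM copper sulfate for 20 hr.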
Coupling enz – coupling enzyme interference in Giardia aldolase counter-screen | 0.67% of 290,000 active | activity change, negative = inhibition, % at 58.2 µM, hits read low | coupling enzyme system counterscreen, AmpLite Red fluorescence; in the data active means activity change below about -30%
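Counterscreen lacking aldolase: glyceraldehyde-3-phosphate coupling-enzyme reagent preincubated 10 min at RT with compound (at 57.5 uM final), then substrate/coupling system with AmpLite Red added; fluorescence read at 525/598 nm after 20 min RT.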
Gal4-VP16 FLuc – counter-screen for ROR gamma inhibitors: Gal4-VP16 reporter; Drosophila S2 Gal4-VP16 UAS-luciferase, luminescence, 20 h; Potency, µM (titrated, usually from 53.6 µM), inactives show at the top dose activity, negative = inhibition, usual class: inhibitors; 3.5% of 310,000 active; AID 2546;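 further: Gal4-VP16 expression switched on by copper sulfate through the metallothionein promoter; potency means the concentration at half of the fitted maximal effect; nearly all actives have a fitted effect of over 50% in size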
TSHR antag – antagonists of human thyroid stimulating hormone receptor | P16473 | TSHR-expressing cells, TSH-stimulated cAMP HTRF, 2 h; hits give low values | activity change, negative = inhibition, % at 11.5 µM | 0.2% of 330,000 active;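 active means activity change below a set negative limit, meaning inhibition stronger than a set level, cut at about -70% in these data; inconclusive means activity change between two set negative limits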
Target sequence (P16473 whole entry, looked up): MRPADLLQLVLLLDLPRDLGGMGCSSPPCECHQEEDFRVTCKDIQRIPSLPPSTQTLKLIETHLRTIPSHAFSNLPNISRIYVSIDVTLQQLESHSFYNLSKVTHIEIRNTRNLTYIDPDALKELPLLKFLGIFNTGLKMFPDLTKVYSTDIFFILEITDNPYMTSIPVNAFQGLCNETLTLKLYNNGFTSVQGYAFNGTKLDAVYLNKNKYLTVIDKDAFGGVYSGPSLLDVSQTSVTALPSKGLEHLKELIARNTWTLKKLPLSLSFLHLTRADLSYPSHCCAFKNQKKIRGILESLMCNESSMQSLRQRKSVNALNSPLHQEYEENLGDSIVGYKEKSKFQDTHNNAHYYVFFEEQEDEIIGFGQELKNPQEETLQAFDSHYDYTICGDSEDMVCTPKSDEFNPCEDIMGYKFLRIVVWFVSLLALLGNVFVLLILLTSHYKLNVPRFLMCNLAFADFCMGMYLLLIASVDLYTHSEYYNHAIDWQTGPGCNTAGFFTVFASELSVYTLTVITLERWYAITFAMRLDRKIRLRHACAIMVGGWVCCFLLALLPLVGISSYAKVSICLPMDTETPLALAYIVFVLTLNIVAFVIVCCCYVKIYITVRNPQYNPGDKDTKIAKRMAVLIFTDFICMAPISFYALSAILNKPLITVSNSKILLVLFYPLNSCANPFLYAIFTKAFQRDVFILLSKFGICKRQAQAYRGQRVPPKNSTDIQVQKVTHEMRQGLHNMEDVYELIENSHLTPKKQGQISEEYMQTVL
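Antagonism was scored as loss of TSH-driven cAMP in TSHR cells, stimulated with 4nM TSH (EC80) for 2 hours at 37 deg C and detected by homogeneous HTRF competition immunoassay.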
An asterisk follows results filed as active; ? = inconclusive; . = no result shown; [ ] = another dose, or the depositor's remark. Only some compounds are listed: those with a hit (about 8% of all), similar ones and a draw of the others. Unless noted, the call rests on the fitted dose curve; in most records, active means well fitted curve in the direction sought with a large enough effect; inconclusive means small, poorly fitted or top-dose-only effect, or another doubt; inactive means no such curve, though single readings can be large; an effect the other way counts as inactive or inconclusive. On the % scale 0 is the no-effect control and ±100 the full control effect.

SMILES	ELG1 repair inh	RORg inh	Coupling enz	Gal4-VP16 FLuc	TSHR antag
O=C(NCC(O)c1ccccc1)c1ccc(Cl)c(S(=O)(=O)N2CCCCC2)c1 (stereo not drawn)	?	?	2.2	-18.1%	-22.5
O=C(CN1CCN(c2ccc(O)cc2)CC1)N(C1CC1)C1CCS(=O)(=O)C1 (stereo not drawn)	6.4%	.	.	.	-4.4
CCN1CCN(CC(=O)Nc2ccc(Cl)c(S(=O)(=O)N(C)C)c2)CC1	-13.1%	?	-4.4	?	-3.3
N/C(Cn1cncn1)=N\NC(=O)C(=O)Nc1ccc(Cl)cc1Cl	?	10µM*	0.7	?	-8.7
CCc1ccc(/C=N/NC(=O)c2cc(-c3ccccc3OC)nc3ccccc23)s1	18.4µM*	3.98µM*	-7.4	4.47µM*	-3.5
CCOc1c(OC(C)=O)ccc(/C=C/c2ccc3cccc(OC(C)=O)c3n2)c1[N+](=O)[O-]	?	3.16µM*	.	3.55µM*	-5.5
CCCCNC(=O)CCn1nc(-c2ccc(C)cc2)c2ccccc2c1=O	-18.0%	14.8%	1.1	-4.1%	-4.7
Cc1nn(CCCC(=O)NC(C)c2ccccc2)c(=O)c2nn(-c3ccccc3)c(C)c12 (stereo not drawn)	?	-0.2%	4.0	-19.8%	-7.4
C/C(=N\NC(N)=S)c1ccc(Cl)s1	?	1.41µM*	-1.8	5.01µM*	0.7
CN(C)CCP(=O)(c1ccccc1)c1ccccc1	0.6%	22.2%	-0.9	-2.1%[10 µM]	-7.1
Fc1ccc(C2c3cccn3CCN2C(=S)Nc2cccc(Br)c2)cc1 (stereo not drawn)	?	8.91µM*	-6.6	?	-21.6
Cc1ccc(C2CC(c3ccc(Cl)cc3)=NNC2=O)cc1 (stereo not drawn)	?	?	-0.2	14.1µM*	-10.6
O=c1cc2c(n[nH]1)-c1ccccc1CC2	24.3%	-17.5%	2.4	5.6%	-4.5
Cc1cc(C)c(NC(=S)NC(=O)c2c(Cl)c(C)nn2C)c([N+](=O)[O-])c1	14.6%	20µM*	-0.7	?	2.1
COc1ccc(C(=O)CC(=O)C(=O)Nc2cc(OC)ccc2OC)cc1	-2.2%	?	1.8	0.4%	-0.7
c1ccc(-c2nc(-c3cccc4ccccc34)c(Nc3ccc4ccccc4c3)o2)cc1	.	5.62µM*	-1.7	1.5%	.
CCOc1ccc(-n2c(C)c(C(C)=O)c3cc(OC(C)=O)ccc32)cc1	6.51µM*	-17.9%	-1.5	-14.5%	-2.6
CS(=O)(=O)Nc1cccc(C2=NN(C(=O)c3ccco3)C(c3cccs3)C2)c1 (stereo not drawn)	6.51µM*	8.9%	.	-4.1%	33.5
COc1cccc(NC(=O)CN(C)C(=O)c2ccc3[nH]c4c(c3c2)CC(C)CC4)c1 (stereo not drawn)	11.5%	.	.	.	17.7
CN(C)CCOC(=O)[C@@H](c1ccccc1)C1(O)CCCC1	.	12.7%[16.9 µM]	0.4	6.6%[17 µM]	.
Clc1ccc(OCCN2CCN(c3ncnc4sccc34)CC2)cc1	?	?	-5.4	0.631µM*	-35.6
CC(=O)Nc1cccc(C2=CC(c3ccco3)n3ncnc3N2)c1 (stereo not drawn)	13.5%	6.31µM*	-0.6	-13.7%	10.4
O=C(COC(=O)Cn1nnc(-c2ccccc2)n1)Nc1cc(F)ccc1F	?	.	.	.	-13.6
CC(C)n1c(O)c(N=NC(=O)CNC(=O)CCc2ccccc2)c2ccccc21	0.0%	1.0%	5.9	-1.9%	-0.2
NC(=S)Cc1nc(-c2ccccc2)cs1	?	11.2µM*	0.3	8.91µM*	18.0
SMILES	ELG1 repair inh	RORg inh	Coupling enz	Gal4-VP16 FLuc	TSHR antag
COc1ccccc1NC(=O)C1=C(C)Nc2nc(SCc3cccc(F)c3)nn2C1c1ccc(C(=O)O)cc1 (stereo not drawn)	.	.	.	.	22.6
COc1ccc2cc(/C(C)=N/NC(=O)C3CC3)ccc2c1	?	-20.9%	1.7	-3.7%	-7.9
Cn1c(=O)c2c(ncn2CCOc2cccc(Br)c2)n(C)c1=O	8.2µM*	69.6%	1.2	-13.2%	-5.9
Cn1cc(CN2CCC(C(=O)Nc3ccc(Oc4ccccc4F)cc3)CC2)cn1	2.0%	-10.1%	.	7.6%	-6.0
O=c1c2c([N+](=O)[O-])cc([N+](=O)[O-])cc2sn1-c1ccc(Br)cc1	9.9%	8.91µM*	-0.5	10µM*	-0.5
COc1ccc(C2CC2/C(=N/O)c2ccccc2)cc1 (stereo not drawn)	?	21.7%	5.5	-2.3%	-4.3
CC(/C=C/c1cccc([N+](=O)[O-])c1)=N\NC(=O)c1ccncc1	-5.9%	5.01µM*	-3.5	10µM*	0.3
Cc1ccc(NC(=S)Nc2ccc3cn[nH]c3c2)c(C)c1	11.5%	?	-4.0	-9.6%	-3.4
Cc1ccn2c(Nc3ccc4c(c3)OCO4)c(-c3ccccn3)nc2c1	?	?	-23.7	?	-12.5
N/C(=N\OC(=O)c1ccc(Cl)cc1Cl)c1ccccn1	?	7.08µM*	-0.2	?	1.5
CCOc1ncccc1C(=O)OCC(=O)Nc1ccc(-c2nc3ccc(C)cc3s2)cc1	?	0.398µM*	3.2	?	-2.2
O=C(c1ccc(-c2ccccc2)cc1)c1ccc([N+](=O)[O-])cc1	14.2%	32.2%	3.3	2.7%	-1.6
COc1ccc(NC(=S)NC(=O)c2cncc(Br)c2)c(OC)c1	24.3%	2.51µM*	0.7	?	4.4
C=CCN(CC=C)C(=S)NC(=O)c1ccc(OC)cc1	-4.3%	0.891µM*	2.7	2.24µM*	-2.3
COc1cccc(-c2cc(C(=O)N3CCN(c4ncccn4)CC3)c3ccccc3n2)c1	?	?	-0.1	0.9%	-3.2
COc1ccc(NC(=O)COc2cccc3c2OC(C)(C)C3)c(OC)c1	6.3%	.	.	.	-4.0
CC(C)CC(=O)NC(=S)Nc1ccc(CN2CCOCC2)cc1	-14.0%	4.47µM*	1.6	11.2%	-3.1
CC(=O)NC(CC(=O)OCC(=O)N1CCN(S(=O)(=O)c2ccc(Cl)cc2)CC1)c1ccccc1 (stereo not drawn)	-15.7%	.	.	.	0.2
CCn1cc(C2=NC(c3ccccc3)CO2)c2ccccc21 (stereo not drawn)	14.5%	10µM*	1.0	-8.9%	7.3
CC(=O)N1N=C(c2cccc(NS(C)(=O)=O)c2)CC1c1cccs1 (stereo not drawn)	-11.1%	0.5%	2.2	0.5%	-3.5
COC(=O)c1sc2ccccc2c1-n1cccc1C(=O)C(=O)Nc1ccc(OC)cc1	13µM*	5.6%	-3.5	-0.9%	-10.2
C[C@H]1C=C2C=C[C@H](C)[C@H](CC[C@@H]3C[C@@H](O)CC(=O)O3)[C@H]2[C@@H](OC(=O)[C@@H](C)CCO)C1	.	40.6%	-2.4	2.1%	.
S=C(NCCN1CCOCC1)Nc1ccc(Cl)cc1Cl	?	-28.6%	0.6	8.5%	10.5
O=C(c1ccc2c(=O)n(C3CCCC3)c(=S)[nH]c2c1)N1CCN(C2CCCCC2)CC1	-4.9%	-42.0%	4.8	1.5%	4.2

Source: PubChem BioAssay
